Data published in ChEMBL document CHEMBL1961873, “Compounds: GSK PKIS; Assays: Nanosyn kinase panel” (2012).

System: Platelet-derived growth factor receptor alpha (Homo sapiens), P16234 [V561D]
Conditions: at 1 µM

Chain of Platelet-derived growth factor receptor alpha (Homo sapiens), P16234 [V561D] (P16234 whole entry V561D): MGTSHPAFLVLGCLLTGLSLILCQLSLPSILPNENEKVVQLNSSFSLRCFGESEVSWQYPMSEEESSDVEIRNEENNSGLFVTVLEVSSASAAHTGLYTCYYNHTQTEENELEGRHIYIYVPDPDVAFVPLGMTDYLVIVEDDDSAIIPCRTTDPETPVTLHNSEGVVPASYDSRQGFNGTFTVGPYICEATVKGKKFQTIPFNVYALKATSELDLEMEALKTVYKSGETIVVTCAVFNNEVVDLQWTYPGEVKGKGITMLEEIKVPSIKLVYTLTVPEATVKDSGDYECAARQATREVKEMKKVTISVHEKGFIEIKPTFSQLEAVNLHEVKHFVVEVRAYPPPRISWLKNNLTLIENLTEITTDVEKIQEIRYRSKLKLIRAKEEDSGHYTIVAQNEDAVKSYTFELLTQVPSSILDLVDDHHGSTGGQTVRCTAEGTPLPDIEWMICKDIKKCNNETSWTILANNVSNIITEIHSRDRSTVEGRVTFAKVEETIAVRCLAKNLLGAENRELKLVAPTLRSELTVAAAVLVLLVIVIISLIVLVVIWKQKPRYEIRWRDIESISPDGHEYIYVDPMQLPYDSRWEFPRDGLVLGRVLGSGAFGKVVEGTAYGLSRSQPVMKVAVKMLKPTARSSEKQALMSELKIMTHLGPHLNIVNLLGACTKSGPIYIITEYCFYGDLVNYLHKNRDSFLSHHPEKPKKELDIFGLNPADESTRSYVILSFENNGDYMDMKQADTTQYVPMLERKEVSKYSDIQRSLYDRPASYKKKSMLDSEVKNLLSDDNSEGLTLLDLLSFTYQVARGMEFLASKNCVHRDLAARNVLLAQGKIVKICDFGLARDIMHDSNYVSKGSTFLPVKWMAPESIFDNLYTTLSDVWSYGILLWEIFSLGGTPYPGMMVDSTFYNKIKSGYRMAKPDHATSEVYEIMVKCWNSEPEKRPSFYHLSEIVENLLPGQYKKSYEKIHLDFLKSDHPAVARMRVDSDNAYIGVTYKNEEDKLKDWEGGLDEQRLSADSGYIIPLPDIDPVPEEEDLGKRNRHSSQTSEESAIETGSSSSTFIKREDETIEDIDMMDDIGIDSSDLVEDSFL

Row | Structure (SMILES) | inhibition [%]
1 | CCC(=O)Nc1ccc(C)c(-c2ccc(C(=O)NCC3CC3)cc2)c1 | 3.77
2 | CN(C)CCOc1ccc(-c2cc(-c3ccc4c(c3)CCC4=NO)c(-c3ccncc3)o2)cc1 | 4.25
3 | c1ccc(-c2n[nH]cc2-c2ccnc(-c3ccc(OCCN4CCOCC4)cc3)c2)nc1 | 55.5
4 | COc1cccc(/C=N/Nc2ncnc3c2cnn3-c2cccc(OC)c2)c1 | 7.82
5 | NCc1ccc(-n2c(-c3nonc3N)nc3cnccc32)cc1 | 8.66
6 | Cc1ccc(C(=O)NC2CCC2)cc1-c1ccc(C(=O)NCC2CC2)cc1 | 5.32
7 | COc1cc(Nc2ncc3c(C)nc(-c4cccc(Oc5ccccc5)c4)n3n2)cc(OC)c1OC | 9.34
8 | Fc1ccc(-c2ncn(C3CCNCC3)c2-c2ccnc(Oc3ccc(F)c(F)c3)n2)cc1 | 5.74
9 | COC(=O)Nc1nc2ccc(Sc3ccc(NC(=O)Nc4cc(C(F)(F)F)ccc4F)cc3)cc2[nH]1 | 56.3
10 | NC(=O)c1cc(-c2ccc(F)cc2)cc(-c2ccncc2)c1N | 4.61
11 | CN(C)CCCNc1nccc(-c2c(-c3ccc(F)cc3)nn3cc(C(F)(F)F)ccc23)n1 | 5.89
12 | CCc1nccc2c1nc(-c1nonc1N)n2CC | 6.72
13 | COc1ccc(-c2ccc3c(NC(=O)C4CC4)n[nH]c3n2)cc1 | 9.71
14 | O=C1Nc2ccc(I)cc2C1=Cc1cc(Br)c(O)c(Br)c1 | 7.24
15 | O=C(Nc1n[nH]c2nc(-c3ccc(O)cc3)c(Br)cc12)C1CC1 | 64.6
16 | CS(=O)(=O)CCNCc1cc(-c2cc3c(Nc4ccc(OCc5cccc(F)c5)c(Cl)c4)ncnc3s2)cs1 | 5.56
17 | Cc1nnc(-c2ccc(C)c(-c3ccc(C(=O)NCc4ccc(Cl)cc4)cc3)c2)o1 | 2

Row | Structure (SMILES) | inhibition [%]
18 | Cc1ccc(C(=O)NC(C)C)cc1-c1ccc(C(=O)NCC2CC2)cc1 | 2.98
19 | O=C(Nc1ccc(Oc2ccc3[nH]c(NC(=O)c4ccccc4)nc3c2)cc1)Nc1cc(C(F)(F)F)ccc1F | 79.4
20 | COc1cc(C)c(N(C)C(=O)CN(C)C)cc1Nc1nc(Nc2cccc(F)c2C(N)=O)c2cc[nH]c2n1 | 2.56
21 | CN(C)c1ccc2c(c1)/C(=C/Nc1ccc(S(N)(=O)=O)cc1)C(=O)N2 | 60.9
22 | c1ccc(Oc2ccc(Nc3ncc(-c4ccccc4)o3)cc2)cc1 | 19.6
23 | COc1cccc(-n2cnc3c(N/N=C/c4ccncc4)ncnc32)c1 | 51
24 | Fc1ccc(-c2ncn(C3CCNCC3)c2-c2ccnc(Oc3ccc(Oc4ccccc4)cc3)n2)cc1 | 3.75
25 | O=C(NCC1CC1)c1ccc(-c2cccc(C(=O)NC3CC3)c2)cc1 | 2.85
26 | N#Cc1ccc(Oc2nccc(-c3c(-c4ccc(F)cc4)ncn3C3CCNCC3)n2)cc1 | 3.69
27 | COc1ccc2cc(-c3c(-c4ccncc4)nc(-c4ccc(S(C)(=O)=O)cc4C)n3C)ccc2c1 | 15.3
28 | C/C(Nc1ccc(S(N)(=O)=O)cc1)=C1/C(=O)Nc2ccccc21 | 62
29 | Fc1ccc(-c2c(-c3ccncc3)nc3n2CCS3)cc1 | 2.96
30 | C#Cc1cccc(Nc2ncnc3ccc(OCCCCNCCS(C)(=O)=O)cc23)c1 | 10.6
31 | COc1ccc2ncn(-c3cc(O[C@H](C)c4ccccc4Cl)c(C(N)=O)s3)c2c1 | 16.6
32 | Fc1ccc(-c2nc3n(c2-c2ccncc2)CCS3)cc1 | 4.82
33 | CCS(=O)(=O)c1ccc(OC)c(Nc2ncc(-c3cccc(-c4ccccc4F)c3)o2)c1 | 60.4
34 | Nc1nccc(-c2c(-c3ccc(F)cc3)ncn2C2CCC(O)CC2)n1 (centres undefined) | 21.1
